The source of these data is the OligoGym collection.
Further: reference of the scale not given here.

One assay deals with PRODH2. Nature of the assay: pooled miR-30 sensor sort-seq; sequence = guide strand. To be noted: shRNA.
For AAAATTGGAAACGCTGTAGTGT, the sensor-assay potency score (higher = more potent) is -0.189.
TTGCTTCCTCTTAAAATTGGAA: the sensor-assay potency score (higher = more potent) is -1.06.
Consider TTATTGAATACATTTGAAAATA, for which the sensor-assay potency score (higher = more potent) is -1.75.
For TGAAAATACGGTTCTCACGTTT, the sensor-assay potency score (higher = more potent) came out at 0.0951.
Still for that read-out and setting: the same measure for TTGAAAATACGGTTCTCACGTT: -0.536.
Still for that read-out and setting: for AATACATTTGAAAATACGGTTC the value was -0.869.
The sequence TAGTGTTATTGAATACATTTGA displayed a sensor-assay potency score (higher = more potent) of -0.549.

For a further assay, the target named is PROM2. The description is as above. Conditions: shRNA.
In turn, TGTAGGTCTCGTATCTCTGCAC returned a sensor-assay potency score (higher = more potent) of -0.146.
The sequence TTGACGGCAAAGATGATGCTGG returned a sensor-assay potency score (higher = more potent) of -0.136.
TTCTCCTCCTGGACCATGCTGG displayed a sensor-assay potency score (higher = more potent) of -0.874.
Same read-out and setting: for TAGCTTGTTGGTATACTGGTTG the value was -0.045; for TATTTGGAGGTCTTGACGGCAA, -0.214.
Still for that read-out and setting: for TTGGGGGACATCAGAGACCAGG the value was -1.48.
With TCACACAGGATCACACGGCTGT, the sensor-assay potency score (higher = more potent) is 0.353.
Turning to TAGGACATCTGAGGTCTCCAGC, the sensor-assay potency score (higher = more potent) was -0.69.
Consider TTGGCTAGGACATCTGAGGTCT, for which the sensor-assay potency score (higher = more potent) was found to be 0.382.
On the same count and under the same terms, for TTGAGCTGCAGGACTGTCCAGA the value was -0.114; for TTCAGCTCTTGCACCACGCTGG, -0.154.
TTGTGCTCTGTCTTCACTCGTC gave a sensor-assay potency score (higher = more potent) of 0.345.

For a further assay, the target named is PRPS1. The description is as above. Conditions: shRNA.
TATTGGTGACTACTACTGCCTC returned a sensor-assay potency score (higher = more potent) of -1.03.
Still for that read-out and setting: the same measure for TCAGGTGAGACAATAGTGCAGT: 0.663; for TTATCTTTCTTATCCTGCCGGG: 0.175; for TCACTCTCTTAGCTCCACCAGC: -0.945.
Take TTGTCATTGATTTCGCCACAAC: the sensor-assay potency score (higher = more potent) was -1.49.
Same read-out and setting: the same measure for TATCTTTCTTATCCTGCCGGGC: -0.757; for TGATAATATGATCTGCACCTGC: -0.404; for TACACTTTCACCAATTTCCACA: -0.758.
TTGGTGACTACTACTGCCTCAA yielded a sensor-assay potency score (higher = more potent) of -0.00628.
On the same count and under the same terms, the same measure for TTTGCAACAAGCTTGGCTGAGA: -0.163.
As for TAATATGATCTGCACCTGCTAC, the sensor-assay potency score (higher = more potent) is -0.935.
Same read-out and setting: for TAAATTGTCATTGATTTCGCCA the value was -0.0544.

Another assay has as its target PRPS2. The assay is described as above. To be noted: shRNA.
For the sequence TGTCCTTTTTATCTTGTCGGGC, the sensor-assay potency score (higher = more potent) was -0.556.
The sequence TTTCATTTTGTCCTCTTGCGGA gave a sensor-assay potency score (higher = more potent) of -0.379.
Consider TTGTCCTTTTTATCTTGTCGGG, for which the sensor-assay potency score (higher = more potent) is -0.968.
Still for that read-out and setting: for ATGACCTGAATCTTGGTGCAGT the value was -0.901.
Sequence TTCTGGAAATAGCTGGTCCAGA showed a sensor-assay potency score (higher = more potent) of -1.31.
On the same count and under the same terms, the same measure for TATACTTGAAAGTTGTCGCCTC: 0.742; for TATTTATTCTGGAAATAGCTGG: -0.496.
The same measure, in the same setting: the same measure for TGGTTGCTGAACTTCTTCGTGA: -1.01; for TTAGCATATACAAAGATCTGAT: -0.612.
